Test results: PubChem BioAssay
For some assays here: Results with a measured potency or affinity are listed apart. Active and inactive are the calls of the source. Unless noted, no rule for the calls is given here.

Experiments:
[1] = antimalarial activity against Dd2 strain (AID 2302;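 active = growth inhibition above 50% at the single 2 µM test dose, taken to imply half-maximal potency below 2 µM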;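 also: 0% = DMSO untreated growth and 100% = chloroquine plus artemisinin killed control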); details: P. falciparum Dd2 in RBCs, LDH growth readout, 72 h; at 2 µM; hits give high values
[2] = HepG2 cytotoxicity, primary screen, cytotoxicity control for P. falciparum antimalarial project, cell-based, ATP luminescence (AID 2303;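 active = inhibition above 50%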;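 also: 0% = DMSO wells and 100% = digitonin-killed cells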); details: HepG2 viability, 24-48 h, at 10 µM, hits give high values
[3] = target: L-lactate dehydrogenase (Plasmodium falciparum (isolate CDC / Honduras)) (UniProt Q27743); test: PfLDH activity inhibition – cell lysate, 3D7 strain, counter-screen for P. falciparum growth inhibition project (AID 2304);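 also: 0% = vehicle and 100% = reference inhibitor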; details: P. falciparum 3D7 crude extract, LDH APAD/NBT absorbance; at 2 µM; hits give high values
L-lactate dehydrogenase (Plasmodium falciparum (isolate CDC / Honduras)), sequence (Q27743 whole entry, looked up): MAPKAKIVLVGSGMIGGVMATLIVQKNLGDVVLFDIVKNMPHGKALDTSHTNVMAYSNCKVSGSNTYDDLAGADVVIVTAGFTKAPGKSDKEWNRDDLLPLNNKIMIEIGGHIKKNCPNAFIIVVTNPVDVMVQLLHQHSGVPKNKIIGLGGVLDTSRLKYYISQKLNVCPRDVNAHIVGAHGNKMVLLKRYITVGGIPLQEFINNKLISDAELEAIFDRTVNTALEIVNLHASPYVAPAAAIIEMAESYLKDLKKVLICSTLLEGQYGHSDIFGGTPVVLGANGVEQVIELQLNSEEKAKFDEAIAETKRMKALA

[4] = inhibition of 3D7 malaria parasite growth – strain 3D7 (AID 2306);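 also: 0% = DMSO wells and 100% = chloroquine plus artemisinin control wells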; details: P. falciparum 3D7 erythrocytic growth, LDH absorbance, 72 h; at 2 µM; hits give high values
[5] = target: Calcium-dependent protein kinase 1 (Plasmodium falciparum (isolate 3D7)) (UniProt P62344); test: PfCDPK1 kinase inhibitors, biochemical, TCAMS library (AID 1159585; cut-off not given, nearly all actives have IC50 up to about 0.98 µM;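 also: inhibitors leave more ATP so luminescence rises with inhibition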); details: recombinant PfCDPK1, Kinase-Glo ATP depletion luminescence
Calcium-dependent protein kinase 1 (Plasmodium falciparum (isolate 3D7)), sequence (P62344 whole entry, looked up): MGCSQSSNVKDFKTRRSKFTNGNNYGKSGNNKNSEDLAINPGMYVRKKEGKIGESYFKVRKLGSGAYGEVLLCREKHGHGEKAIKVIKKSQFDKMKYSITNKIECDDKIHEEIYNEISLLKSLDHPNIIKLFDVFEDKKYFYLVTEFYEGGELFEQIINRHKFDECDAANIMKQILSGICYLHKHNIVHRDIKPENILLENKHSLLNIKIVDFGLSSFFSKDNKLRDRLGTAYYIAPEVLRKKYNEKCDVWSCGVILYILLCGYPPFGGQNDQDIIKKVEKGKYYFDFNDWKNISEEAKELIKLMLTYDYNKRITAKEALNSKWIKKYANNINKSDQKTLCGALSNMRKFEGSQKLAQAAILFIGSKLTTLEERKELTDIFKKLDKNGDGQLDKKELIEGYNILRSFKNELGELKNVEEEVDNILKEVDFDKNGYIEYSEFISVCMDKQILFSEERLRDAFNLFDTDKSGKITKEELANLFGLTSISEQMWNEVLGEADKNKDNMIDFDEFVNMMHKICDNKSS

[6] = target: Plasmodium falciparum protein kinase 6 (PK6, PF3D7_1337100) (UniProt Q8IDW1); test: PfPK6 kinase inhibitors, biochemical, TCAMS library (AID 1159586); details: recombinant PfPK6, Kinase-Glo ATP depletion luminescence
Plasmodium falciparum protein kinase 6 (PK6, PF3D7_1337100), sequence (Q8IDW1 1-305): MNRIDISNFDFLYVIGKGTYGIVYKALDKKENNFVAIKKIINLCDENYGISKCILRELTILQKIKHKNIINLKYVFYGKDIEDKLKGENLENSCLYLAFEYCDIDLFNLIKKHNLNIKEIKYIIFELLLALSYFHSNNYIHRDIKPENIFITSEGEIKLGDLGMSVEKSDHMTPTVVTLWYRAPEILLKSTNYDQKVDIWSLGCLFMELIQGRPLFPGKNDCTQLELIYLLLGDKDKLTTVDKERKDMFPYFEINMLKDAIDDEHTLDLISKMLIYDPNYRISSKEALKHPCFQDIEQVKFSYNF

[7] = target: Protein kinase 7 (PK7), Plasmodium falciparum 3D7 (PF3D7_0213400) (UniProt Q7YTF7); test: inhibition of Plasmodium PK7 catalytic activity – biochemical, TCAMS antimalarial set, Kinase-Glo luminescence (AID 1159587); details: recombinant PfPK7, Kinase-Glo ATP depletion luminescence
Protein kinase 7 (PK7), Plasmodium falciparum 3D7 (PF3D7_0213400), sequence (Q7YTF7 1-343): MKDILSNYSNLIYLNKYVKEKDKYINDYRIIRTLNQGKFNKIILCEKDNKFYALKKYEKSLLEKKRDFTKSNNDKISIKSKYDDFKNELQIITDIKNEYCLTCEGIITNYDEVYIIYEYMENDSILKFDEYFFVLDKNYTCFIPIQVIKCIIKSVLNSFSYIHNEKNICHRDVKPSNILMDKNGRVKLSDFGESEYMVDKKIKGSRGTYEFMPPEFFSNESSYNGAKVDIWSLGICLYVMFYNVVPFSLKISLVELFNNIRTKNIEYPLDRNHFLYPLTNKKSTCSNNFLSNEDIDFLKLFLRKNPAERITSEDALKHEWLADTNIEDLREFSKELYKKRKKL

[8] = target: Calcium-dependent protein kinase 4 (Plasmodium falciparum (isolate 3D7)) (UniProt Q8IBS5); test: PfCDPK4 kinase inhibitors, biochemical, TCAMS library (AID 1159588; cut-off not given, nearly all actives have IC50 up to about 0.91 µM); details: recombinant PfCDPK4, Kinase-Glo ATP depletion luminescence
Calcium-dependent protein kinase 4 (Plasmodium falciparum (isolate 3D7)), sequence (Q8IBS5 whole entry, looked up): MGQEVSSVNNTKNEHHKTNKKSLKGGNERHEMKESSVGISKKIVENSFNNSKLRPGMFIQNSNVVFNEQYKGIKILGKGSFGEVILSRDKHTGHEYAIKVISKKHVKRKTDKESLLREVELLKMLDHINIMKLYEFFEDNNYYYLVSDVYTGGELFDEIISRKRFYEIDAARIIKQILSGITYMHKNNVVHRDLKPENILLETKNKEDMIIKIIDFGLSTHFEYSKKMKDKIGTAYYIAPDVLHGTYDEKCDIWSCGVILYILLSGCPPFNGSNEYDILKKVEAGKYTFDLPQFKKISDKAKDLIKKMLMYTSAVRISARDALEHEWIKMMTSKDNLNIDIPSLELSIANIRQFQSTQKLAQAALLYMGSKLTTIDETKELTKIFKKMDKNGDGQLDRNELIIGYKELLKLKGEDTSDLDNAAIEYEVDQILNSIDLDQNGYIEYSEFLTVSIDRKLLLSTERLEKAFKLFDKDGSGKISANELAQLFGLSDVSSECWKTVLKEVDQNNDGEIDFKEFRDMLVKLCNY

CC1CN(Cc2cccc(C#N)c2)CCN1c1ccc(NC(=O)c2cccs2)cc1 (stereo not given)
active: growth inhibition [1] 93% | growth inhibition [4] 94%
inactive: inhibition [2] 4% | inhibition [3] 5% | outcome [5] | outcome [6] | outcome [7] | outcome [8]

Brc1ccccc1CNc1ccnc(NCCn2ccnc2)n1
inactive: growth inhibition [1] 33% | inhibition [3] 4% | outcome [5] | outcome [6] | outcome [7] | outcome [8]
active: inhibition [2] 72% | growth inhibition [4] 99%

c1ccc(OCCCCN2CCCCC2)cc1
inactive: growth inhibition [1] 1% | inhibition [2] 2% | inhibition [3] -11% | outcome [5] | outcome [6] | outcome [7] | outcome [8]
active: growth inhibition [4] 95%

O=C(Nc1ccc(OC(F)(F)F)cc1)NC1CCN(c2ccnc3ccccc23)C1 (stereo not given)
active: growth inhibition [1] 89% | growth inhibition [4] 101%
inactive: inhibition [2] 25% | inhibition [3] 1% | outcome [5] | outcome [6] | outcome [7] | outcome [8]

Cc1ccccc1CNc1noc(-c2c(F)cccc2Cl)n1
active: growth inhibition [1] 90% | growth inhibition [4] 97%
inactive: inhibition [2] 14% | inhibition [3] -5% | outcome [5] | outcome [6] | outcome [7] | outcome [8]

CCOc1ccc2nc(C)cc(NN=Cc3ccc(Cl)cc3)c2c1
active: growth inhibition [1] 100% | growth inhibition [4] 100%
inactive: inhibition [2] 0% | inhibition [3] 5% | outcome [5] | outcome [6] | outcome [7] | outcome [8]

COc1ccccc1CN1CCC(NC(=O)c2ccc(-c3cccc(Cl)c3)s2)CC1
inactive: growth inhibition [1] 9% | inhibition [2] 49% | inhibition [3] -1% | outcome [5] | outcome [6] | outcome [7] | outcome [8]
active: growth inhibition [4] 84%

Cc1cccc2[nH]c(-c3ccc(-c4ccc(NC(=O)Nc5ccsc5)cc4)s3)nc12
inactive: inhibition [3] 2% | outcome [5] | outcome [6] | outcome [7] | outcome [8]
active: growth inhibition [1] 88% | inhibition [2] 74% | growth inhibition [4] 100%

COc1cc2nc(N3CCC(CNC(=O)c4ccc(-c5ccc(-c6noc(C)n6)cc5C)cc4)CC3)nc(N)c2cc1OC
inactive: inhibition [3] -4% | outcome [5] | outcome [6] | outcome [7] | outcome [8]
active: growth inhibition [1] 99% | inhibition [2] 99% | growth inhibition [4] 100%

O=C(NCCCCCN1CCC(c2c[nH]c3ccccc23)CC1)Nc1ccc(Br)cc1
inactive: growth inhibition [1] -4% | inhibition [2] 24% | inhibition [3] 1% | outcome [5] | outcome [6] | outcome [7] | outcome [8]
active: growth inhibition [4] 91%

Cn1cnc2c(SCc3ccccc3OCc3ccccc3)ncnc21
active: growth inhibition [4] 86%
inactive: growth inhibition [1] 34% | inhibition [2] 6% | inhibition [3] -3% | outcome [5] | outcome [6] | outcome [7] | outcome [8]

COc1cc(NC(=O)/C=C/c2ccccc2Cl)cc(OCCN2CCC(O)(c3ccccc3)CC2)c1
inactive: growth inhibition [1] 46% | inhibition [2] 48% | inhibition [3] -1% | outcome [5] | outcome [6] | outcome [7] | outcome [8]
active: growth inhibition [4] 102%

COc1cc(C(=O)NC2CCN(Cc3ccccc3)CC2)ccc1-c1nc2cc(Cl)c(Cl)cc2[nH]1
inactive: inhibition [2] 14% | inhibition [3] 4% | outcome [5] | outcome [6] | outcome [7] | outcome [8]
active: growth inhibition [1] 100% | growth inhibition [4] 103%

COc1cccc(C(NC(=O)c2ccccc2)c2ccc3cccnc3c2O)c1 (stereo not given)
inactive: growth inhibition [1] 41% | inhibition [3] 2% | outcome [5] | outcome [6] | outcome [7] | outcome [8]
active: inhibition [2] 52% | growth inhibition [4] 89%

O=C(Nc1ccc(-c2nc3ccccc3[nH]2)cc1)C1CCCN(C2CCC2)C1 (stereo not given)
inactive: growth inhibition [1] 5% | inhibition [2] -1% | inhibition [3] 4% | outcome [5] | outcome [6] | outcome [7] | outcome [8]
active: growth inhibition [4] 90%

COCCNCc1ccc(-c2ccc(CNc3ccc4ncccc4c3)cc2)cc1
active: growth inhibition [4] 85%
inactive: growth inhibition [1] 4% | inhibition [2] 41% | inhibition [3] -4% | outcome [5] | outcome [6] | outcome [7] | outcome [8]

COc1ccc(S(=O)(=O)N2CCCc3ccc(Br)cc32)cc1N1CCN(C(=O)C(Cl)(Cl)Cl)CC1
active: growth inhibition [1] 93% | growth inhibition [4] 97%
inactive: inhibition [2] 23% | inhibition [3] 2% | outcome [5] | outcome [6] | outcome [7] | outcome [8]

CCN(CC)CC(O)c1cc(-c2ccc(OC)cc2)nc2cc(Cl)ccc12 (stereo not given)
active: growth inhibition [1] 98% | growth inhibition [4] 99%
inactive: inhibition [2] 12% | inhibition [3] -10% | outcome [5] | outcome [6] | outcome [7] | outcome [8]

CN1CCN(c2ccnc3ccc(NC(=O)Nc4ccc5c(c4)CCC5=O)cc23)CC1
inactive: inhibition [2] 8% | inhibition [3] 0% | outcome [5] | outcome [6] | outcome [7] | outcome [8]
active: growth inhibition [1] 67% | growth inhibition [4] 100%

CC1(C)N=C(N)N=C(N)N1OCCSc1ccc(Cl)c(Cl)c1
active: growth inhibition [1] 95% | inhibition [2] 65% | growth inhibition [4] 96%
inactive: inhibition [3] -1% | outcome [5] | outcome [6] | outcome [7] | outcome [8]

NCc1ccc(CNCc2cccc(-c3cccc(-c4nc5ccc(F)cc5[nH]4)c3)c2)cc1
inactive: growth inhibition [1] 34% | inhibition [2] 15% | inhibition [3] -2% | outcome [5] | outcome [6] | outcome [7] | outcome [8]
active: growth inhibition [4] 101%

O=S(=O)(c1ccccc1OC(F)(F)F)C1C[C@H]2CC[C@@H](C1)N2S(=O)(=O)c1cccc(C(F)(F)F)c1 (stereo not given in full)
inactive: inhibition [2] 5% | inhibition [3] 2% | outcome [5] | outcome [6] | outcome [7] | outcome [8]
active: growth inhibition [1] 99% | growth inhibition [4] 99%

Cc1cc(CNCCCCCNCc2ccc(Cl)cc2)ccc1O
inactive: growth inhibition [1] -1% | inhibition [2] 12% | inhibition [3] -7% | outcome [5] | outcome [6] | outcome [7] | outcome [8]
active: growth inhibition [4] 98%

CCNc1cc(C(=O)N[C@@H](Cc2ccccc2)[C@H](O)CNC2CCCCC2)cc(N2CCCCS2(=O)=O)c1
active: growth inhibition [1] 98% | growth inhibition [4] 99%
inactive: inhibition [2] 11% | inhibition [3] -4% | outcome [5] | outcome [6] | outcome [7] | outcome [8]

CC(C)CCOc1ccc(NC(=O)c2cccs2)cc1
inactive: inhibition [2] 11% | inhibition [3] -3% | outcome [5] | outcome [6] | outcome [7] | outcome [8]
active: growth inhibition [1] 95% | growth inhibition [4] 95%

CN1CC[C@@H](Oc2cc(CNC(=O)c3ccc(-c4ccc(Cl)cc4)s3)ccc2C(F)(F)F)C1
active: growth inhibition [1] 64% | growth inhibition [4] 93%
inactive: inhibition [2] 40% | inhibition [3] 2% | outcome [5] | outcome [6] | outcome [7] | outcome [8]

O=c1cc(NCCC2CC=CCN2Cc2ccc(Cl)c(Cl)c2)[nH]c2ccccc12 (stereo not given)
inactive: inhibition [2] 7% | inhibition [3] 4% | outcome [5] | outcome [6] | outcome [7] | outcome [8]
active: growth inhibition [1] 77% | growth inhibition [4] 94%

CN(C)Cc1ccc2cc(NC(=O)c3ccc(-c4ccc(Cl)cc4)cc3)ccc2n1
inactive: growth inhibition [1] 30% | inhibition [3] -1% | outcome [5] | outcome [6] | outcome [7] | outcome [8]
active: inhibition [2] 60% | growth inhibition [4] 86%

N#Cc1ccc2[nH]cc(CN3CCC4(CC3)CN(CCNCc3ccccc3)C(=O)CO4)c2c1
inactive: growth inhibition [1] -2% | inhibition [2] -3% | inhibition [3] 1% | outcome [5] | outcome [6] | outcome [7] | outcome [8]
active: growth inhibition [4] 98%

CCCOc1ccc(CCCON2C(N)=NC(N)=NC2(C)C)cc1
inactive: inhibition [3] 0% | outcome [5] | outcome [6] | outcome [7] | outcome [8]
active: growth inhibition [1] 94% | inhibition [2] 65% | growth inhibition [4] 95%

CC1CCCCC1N(C)C1CCN(CCCNC(=O)C=Cc2ccc(Cl)cc2Cl)CC1 (stereo not given)
inactive: inhibition [3] 4% | outcome [5] | outcome [6] | outcome [7] | outcome [8]
active: growth inhibition [1] 59% | inhibition [2] 53% | growth inhibition [4] 101%

COc1ccc2nccc([C@@H](O)CN3CCC(NCc4cc5ccccn5n4)CC3)c2c1
inactive: growth inhibition [1] 18% | inhibition [2] 7% | inhibition [3] -8% | outcome [5] | outcome [6] | outcome [7] | outcome [8]
active: growth inhibition [4] 99%

COc1cc(CNCCCCCCNCc2cc(OC)cc3ccccc23)c2ccccc2c1
inactive: inhibition [3] -5% | outcome [5] | outcome [6] | outcome [7] | outcome [8]
active: growth inhibition [1] 94% | inhibition [2] 57% | growth inhibition [4] 100%

COc1ccc(NC(=O)c2ccc(OCCCCCCCOc3ccc(C(=O)Nc4ccc(OC)c(N5CCN(C)CC5)c4)cc3)cc2)cc1N1CCN(C)CC1
active: growth inhibition [1] 91% | inhibition [2] 98% | growth inhibition [4] 96%
inactive: inhibition [3] -5% | outcome [5] | outcome [6] | outcome [7] | outcome [8]

COc1ccc2nc3cc(Cl)ccc3c(NCCCCNc3c4ccc(Cl)cc4nc4ccc(OC)cc34)c2c1
active: growth inhibition [1] 99% | growth inhibition [4] 99%
inactive: inhibition [2] 20% | inhibition [3] 6% | outcome [5] | outcome [6] | outcome [7] | outcome [8]

COCCN1CCN(Cc2ccc(-c3ccc(-c4nc5ccc(F)cc5[nH]4)cc3)cc2)CC1
active: growth inhibition [1] 99% | growth inhibition [4] 101%
inactive: inhibition [2] 25% | inhibition [3] -2% | outcome [5] | outcome [6] | outcome [7] | outcome [8]

CC(C)(C)[C@@H](Nc1ccc(C#N)c2ccccc12)C(=O)NC1(Cc2ccc(O)cc2)CCCC1
active: growth inhibition [1] 74% | growth inhibition [4] 90%
inactive: inhibition [2] 14% | inhibition [3] 0% | outcome [5] | outcome [6] | outcome [7] | outcome [8]

NC(N)=NCCCN(Cc1ccccc1)c1ccccc1
inactive: inhibition [2] -13% | inhibition [3] -3% | outcome [5] | outcome [6] | outcome [7] | outcome [8]
active: growth inhibition [1] 97% | growth inhibition [4] 100%

CC(=O)N1N=C(c2ccc(F)cc2)Sc2c1nc(-c1ccccc1)n2C(C)=O
active: growth inhibition [1] 67% | growth inhibition [4] 99%
inactive: inhibition [2] -11% | inhibition [3] -1% | outcome [5] | outcome [6] | outcome [7] | outcome [8]

CCNc1cc(C(=O)N[C@@H](Cc2ccccc2)[C@H](O)CNCCc2ccccc2)cc(N2CCCCS2(=O)=O)c1
inactive: inhibition [2] 14% | inhibition [3] 7% | outcome [5] | outcome [6] | outcome [7] | outcome [8]
active: growth inhibition [1] 91% | growth inhibition [4] 98%
